# Compound activity from PubChem BioAssay.
# HSF-1 act – increases HSF-1 driven luciferase reporter signal | NIH3T3-HGL HSF-1 luciferase reporter, MG132, 8 h; 100% = twice DMSO control signal | activation, % at 9 µM | 300,000 tested, 1.7% active | AID 504408;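 active means mean replicate activation of at least 50% with a set share of replicates each reaching 50%; inconclusive means only one of those two conditions met; inactive means mean below 50% and too few replicates reaching it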;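 further: 0% = median of the neutral control wells and 100% = twice that signal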
# Wnt bcat act – activates Wnt/beta-catenin signaling in a reporter cell assay | activator, plate reader | activation, % at 9.35 µM | 300,000 tested, 1.2% active; in the data active means activation above about 30%, passing the limit was not always enough; inconclusive means no clear call, values can overlap the other calls;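 further: 0% = neutral control wells and 100% = positive control wells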
# MITF TRPM1 HTS – MITF TRPM1 promoter activation in melanoma cells. activation, % at 12.5 µM. SK-MEL-5 TRPM1-promoter luciferase, 24 h; % of positive control, neutral wells = 0. 300,000 tested, 0.75% active;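 active means mean activation of at least 80% with every replicate also reaching 80%; inconclusive means mean reaches 80% but some replicate falls short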;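 further: 0% = neutral control wells and 100% = parthenolide positive control wells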
# esBAF inh – SWI/SNF esBAF complex inhibition | mouse ES cells, Bmi1-luciferase knock-in reporter, 24 h; 100% = twice the neutral-well signal | reporter increase, % at 12.5 µM | 350,000 tested, 2% active | AID 602393; in the data active means activation above about 40%; inconclusive means no clear call, values can overlap the other calls;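 further: 0% = median of the plate's neutral control wells and 100% = double that signal; a rise in the Bmi1 reporter signal indicates esBAF inhibition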
# HSF1 inh – HSF1 inhibition. AID 2098. activity change, negative = inhibition, % at 7.5 µM (by protocol). NIH3T3-HGL HSE-luciferase, MG132-induced, luminescence 8 h; hits give low values. 300,000 tested, 0.77% active;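 active means more than half of replicate wells show activity change below -50%, luminescence cut by over half; inconclusive means some wells, but at most half, below -50%; inactive means no replicate well below -50%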;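 further: luciferase reports HSF-1 transcriptional activity via heat shock element; 0% = median of DMSO wells and -100% = zero luminescence signal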
# The depositor's hits bear a star; ? = inconclusive; . = no result given. Compounds with a hit are over-represented: about 3.8% of the library has one in this group of screens.
SMILES,HSF-1 act,Wnt bcat act,MITF TRPM1 HTS,esBAF inh,HSF1 inh
CC(C)CCNC(=O)C1CCCN1C(=O)NC1CCCCC1 (stereo unspecified),-75.6,.,-2.9,-4.5,-71.6*
CC(=O)C1CCCN(C(=O)c2ccc3oc(CCc4ccccc4)nc3c2)C1 (stereo unspecified),-11.8,13.5,24.8,?,-1.1
Nc1c(N(CCO)C(=O)/C=C/c2ccco2)c(=O)[nH]c(=O)n1Cc1ccccc1,1.8,-0.4,-4.6,.,1.6
c1ccc2nc(-c3ccc4c(c3)OCO4)ccc2c1,47.8,50.2*,.,7.1,26.2
CN1C(=O)c2cc(NC(=O)C3CCCCC3)ccc2OC[C@@H]2O[C@H](CC(=O)NC3CCCC3)CC[C@@H]21,.,.,.,9.6,.
C=CCOC(=O)/C(=C\c1ccccc1)NC(=O)c1ccc(C)cc1,-4.4,18.8,54.9,.,3.4
Cc1cccc(OCC(=O)Nc2ccncc2)c1C,-74.6,-0.5,.,-1.1,-67.9*
O=C(Nc1ccc(NC(=O)C2CCCCC2)nc1)c1cccs1,15.2,54.5*,52.6,.,11.4
COc1ccc(CN(C)C[C@H]2OCCCC[C@H](C)Oc3ccc(NS(=O)(=O)c4ccccc4)cc3C(=O)N([C@H](C)CO)C[C@H]2C)cc1,.,.,.,2.2,.
Cc1cc(NC(=O)c2cccc(Cl)c2)n[nH]1,2.8,29.3,66.2,47.2*,11.6
C[C@@H]1CCCCO[C@@H](CN(C)Cc2ccc(Cl)c(Cl)c2)[C@H](C)CN([C@@H](C)CO)C(=O)c2cc(NC(=O)Nc3ccc(F)cc3)ccc2O1,.,.,.,-0.4,.
Oc1ccccc1C1=NN(c2ccccc2)C(c2ccc(F)cc2)C1 (stereo unspecified),-4.0,2.8,9.0,-0.3,3.3
COc1cc(/C=N\Nc2nncn2N)ccc1OC(C)=O,55.8*,-0.7,-6.4,0.2,27.5
CC(Sc1nc2ccccc2[nH]1)C(=O)O (stereo unspecified),4.6,-0.1,11.4,-2.8,-7.7
COc1ccc(-c2ccc3n(c2=O)C[C@H]2[C@H](CO)[C@@H](C(=O)N4CCCCC4)[C@@H]3N2C)cc1,.,.,.,9.8,.
Cc1cccc(NC(=O)CC2CCC2)c1,-1.3,.,17.4,14.9,-4.1
O=C(/C=C/Nc1ccc(Br)cc1F)c1ccccc1,-35.2,-9.1,-25.6,.,-23.9
Cc1ccc(C(=O)O/N=C(\N)c2ccc(Br)cc2)cc1,15.8,.,88.7*,81.9*,8.6
C[C@H](CO)N1C[C@H](C)[C@H](CN(C)C(=O)Nc2ccc3c(c2)OCO3)Oc2ccc(NC(=O)Cc3ccccc3)cc2C1=O,.,.,.,6.0,.
Cc1cccc(C)c1OCc1nc2ccccc2c(=O)n1/N=C/c1ccc(OCC(=O)O)cc1,52.8*,0.4,-0.6,.,22.5
COC1C=CC=C(C)C(=O)NC2=CC(=O)C(N)=C(CC(C)CC(OC)C(O)C(C)C=C(C)C1OC(N)=O)C2=O (stereo unspecified),69.4*,-21.3,-65.3,.,69.4*
CCC(=O)N(C)C[C@H]1Oc2cc(C#CC3(O)CCCC3)ccc2S(=O)(=O)N([C@H](C)CO)C[C@@H]1C,.,.,.,2.2,.
Cc1cc(C)c(C)c(S(=O)(=O)ON2C(=O)c3ccccc3C2=O)c1C,52.4*,-2.2,-32.3,-5.7,40.9
CN(C)c1ccc(C(=O)/C=C/c2ccco2)cc1,68.1*,.,52.0,.,18.4
CCCNC(=O)N1C[C@@H](O)COC[C@H]2O[C@H](CC(=O)N[C@@H]3CCN(Cc4ccccc4)C3)CC[C@@H]21,.,.,.,-4.3,.
SMILES,HSF-1 act,Wnt bcat act,MITF TRPM1 HTS,esBAF inh,HSF1 inh
CCOc1ccc(OCC(=O)Nc2ccc(OC)cc2[N+](=O)[O-])cc1,7.0,0.1,-4.6,.,-10.2
O=C(COc1cccc2cccnc12)Nc1nccs1,35.0,53.3*,.,28.9,16.7
Cc1ccc(-n2nc(C)c3c2OC(N)=C(C#N)C3c2ccncc2)cc1 (stereo unspecified),62.1*,-0.6,-10.7,-5.5,17.3
CCOc1ccc(Nc2nc(-c3cccnc3)cs2)cc1,-5.6,13.8,.,50.3*,4.7
Cc1cc(Cl)ccc1OCC(=O)Nc1ccncc1,-69.4,-0.9,10.0,6.3,-59.3*
O=C(Cn1cnc2c(oc3ccccc32)c1=O)c1ccccc1,3.7,48.5*,.,69.6*,6.4
CCOC(=O)CC(NC(=O)Cc1ccccc1)c1ccccc1Cl (stereo unspecified),-10.9,4.1,8.0,.,0.5
CCCCCCOC(=O)c1ccc(OC(=O)c2cccnc2)cc1,58.4*,.,64.3,51.7*,30.7
O=C(Nc1nnc(-c2ccccc2F)s1)C1CCN(S(=O)(=O)c2ccc(Cl)cc2)CC1,.,-2.8,-7.1,.,.
COc1ccc(NC(=O)CN(C)S(=O)(=O)c2cccs2)cc1,31.2,-2.6,12.3,48.8*,6.4
C[C@H](CO)N1C[C@H](C)[C@H](CN(C)C)Oc2ncc(-c3ccc(F)cc3)cc2C1=O,.,.,.,-1.2,.
C(=C\c1nc(-c2ccccc2)no1)/c1ccccc1,35.1,24.3,42.1,8.2,3.0
Cc1noc(C)c1S(=O)(=O)Nc1ccc2c(c1)C(=O)N([C@H](C)CO)C[C@H](C)[C@@H](CN(C)Cc1ccccc1)OCCCC[C@H](C)O2,.,.,.,-4.2,.
Cc1ccc(S(=O)(=O)Nc2ccc3c(c2)C(=O)N(C)[C@@H]2CC[C@@H](CC(=O)O)O[C@@H]2CO3)cc1,.,.,.,5.1,.
Cc1ccc(NC(=O)C2OCCc3ccccc32)cc1C (stereo unspecified),32.6,2.4,67.8,58.0*,16.0
COc1ccc(NC(=O)n2ncc3cc(Cl)ccc32)cc1OC,52.5*,7.1,?,-7.1,22.3
CCCNC(=O)Nc1ccc2c(c1)C(=O)N(C)C[C@H](OC)[C@H](C)CN(C(=O)c1ccccc1F)[C@H](C)CO2,.,.,.,-18.1,.
CC1(C)Cc2c(sc3nc(C4CC4)n(N)c(=O)c23)CO1,-70.7,0.7,3.6,.,-60.2*
COc1ccc(NC(=O)CN(Cc2ccccc2)Cc2ccccc2)cc1S(N)(=O)=O,-8.1,.,-15.1,.,4.6
COCCC1CCCCN1C(=O)c1ccc2nc(Cc3ccccc3F)oc2c1 (stereo unspecified),16.3,12.8,134.4*,.,25.9
C[C@H]1CCCCO[C@@H](CN(C)Cc2ccccc2)[C@@H](C)CN([C@@H](C)CO)C(=O)c2cc(NC(=O)c3ccncc3)ccc2O1,.,.,.,-0.6,.
COc1ccc(C(=O)CC(=O)c2ccccc2)cc1,47.6,82.6*,.,70.1*,23.4
Cc1ccc2c(c1)C(O)(CC(=O)c1ccc3c(c1)OCO3)C(=O)N2 (stereo unspecified),4.6,.,-3.1,0.7,-2.9
COCC(=O)Nc1ccc2c(c1)OC[C@H](C)N(Cc1cc(F)ccc1F)C[C@@H](C)[C@@H](OC)CN(C)C2=O,.,.,.,-2.0,.
N/C(=N\OC(=O)Cc1ccccc1[N+](=O)[O-])c1cccc(Br)c1,-47.4,36.5*,-4.0,3.0,-31.2
O=C(C[C@@H]1CC[C@H](NC(=O)Nc2cccc(F)c2)[C@H](CO)O1)NCC1CCCCC1,.,.,.,6.6,.
CCOP(=O)(OCC)C(NC(=O)Nc1ccccc1)c1ccccc1 (stereo unspecified),-4.7,-1.3,-3.0,.,-5.6
COc1ccc(-c2ccc(-c3nnc(-c4ccncc4)o3)cc2)cc1,3.7,.,.,.,5.1
